Laboratory results as given in the supplement of paper PMC10849652.
Of roughly 7,900 targets only a part is listed; those with a hit were picked by preference. About 0.6% of all pairs of compound and target were hits.

Key:
Assay in all cases: log2 fold change, soluble protein after heating vs DMSO (PISA); higher = thermal stabilisation; K562 cells, 10 uM, 30 min; active = over 0.2 and 3.5 SD of the protein, either way, in both replicates (recomputed)
[1] = compound: COC1=CC=C(C=C1)CN2C=CC3=C2C=C(C=C3)C(=O)NO
Method in brief: (§1)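 Soluble protein was defined as the supernatant after 21,000xg for 90 min. It came from K562 cells at 2×10^6 cells/mL given 10 μM compound for 30 min, heated in aliquots for 3 min across 48°C-58°C, pooled, and extracted in PBS with 0.5% NP-40 at 4°C, and was quantified by TMTpro 16plex LC-MS/MS with equalised channel sums. Thermal stability against control samples, from duplicates, is reported as log2 fold change.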

[2] = compound: CON(C)C(=O)N1N=C(c2cc(F)ccc2F)S[C@@]1(CCCN)c1ccccc1 [filanesib]
Method in brief: as §1

[3] = compound: CO[C@H]1C[C@@H]2CC[C@@H](C)[C@@](O)(O2)C(=O)C(=O)N2CCCC[C@H]2C(=O)O[C@H]([C@H](C)C[C@@H]2CC[C@H](n3cnnn3)[C@H](OC)C2)CC(=O)[C@H](C)/C=C(\C)[C@@H](O)[C@@H](OC)C(=O)[C@H](C)C[C@H](C)/C=C/C=C/C=C/1C [zotarolimus]
Method in brief: as §1

[4] = compound: COc1cc(C(=O)O)ccc1NC(=O)[C@@H]1N[C@@H](CC(C)(C)C)[C@](C#N)(c2ccc(Cl)cc2F)[C@H]1c1cccc(Cl)c1F [idasanutlin]
Method in brief: as §1

[5] = compound: COc1cc(Nc2ncc3c(n2)-c2ccc(Cl)cc2C(c2c(F)cccc2OC)=NC3)ccc1C(=O)O [alisertib]
Method in brief: as §1

[6] = compound: COc1cc2nc(-c3cc(F)ccc3O)nc(N[C@@H]3CNC[C@H]3C(C)(C)O)c2cc1OC
Method in brief: as §1

[7] = compound: COc1cc2ncnc(Nc3ccc(F)c(Cl)c3)c2cc1OCCCN1CCOCC1 [gefitinib]
Method in brief: as §1

[8] = compound: COc1cccc2cc(-c3nc([C@H]4CC[C@H](C(=O)O)CC4)n4ncnc(N)c34)[nH]c12
Method in brief: as §1

[9] = compound: CS(=O)(=O)CCNCc1ccc(-c2ccc3ncnc(Nc4ccc(OCc5cccc(F)c5)c(Cl)c4)c3c2)o1 [lapatinib]
Method in brief: as §1

[10] = compound: CS(=O)(=O)N1CCN(Cc2cc3nc(-c4cccc5[nH]ncc45)nc(N4CCOCC4)c3s2)CC1 [pictilisib]
Method in brief: as §1

[11] = compound: CS(=O)(=O)c1ccc(-c2cnc(N)c(C(=O)Nc3ccccc3)n2)cc1
Method in brief: as §1

[12] = compound: C[C@@H](Oc1cc(-c2cnn(C3CCNCC3)c2)cnc1N)c1c(Cl)ccc(F)c1Cl [crizotinib]
Method in brief: as §1

[13] = compound: C[C@@H]1COCCN1C2=NC(=NC(=C2)C3(CC3)S(=O)(=O)C)C4=C5C=CNC5=CC=C4
Method in brief: as §1

[14] = compound: C[C@H](C1=CC=C(C=C1)C(=O)NC2=C3C=CNC3=NC=C2)N
Method in brief: as §1

[15] = compound: C[C@H](Nc1ncnc2nc[nH]c12)c1cc2cccc(Cl)c2c(=O)n1-c1ccccc1 [duvelisib]
Method in brief: as §1

[16] = compound: Cc1cc(Nc2cc(CN3CCOCC3)c3nc(C)c(Cc4ccc(Cl)cc4F)n3n2)n[nH]1 [gandotinib]
Method in brief: as §1

[17] = compound: Cc1cc(Nc2cc(N3CCN(C)CC3)nc(Sc3ccc(NC(=O)C4CC4)cc3)n2)n[nH]1 [tozasertib]
Method in brief: as §1

[18] = compound: Cc1cc(SCc2sc(-c3ccc(C(F)(F)F)cc3)nc2C)ccc1OCC(=O)O
Method in brief: as §1

[19] = compound: Cc1ccc(-n2nc(C(C)(C)C)cc2NC(=O)Nc2ccc(OCCN3CCOCC3)c3ccccc23)cc1 [doramapimod]
Method in brief: as §1

[20] = compound: Cc1ccc(C(=O)N(CCCN)[C@@H](c2nc3cc(Cl)ccc3c(=O)n2Cc2ccccc2)C(C)C)cc1 [ispinesib]
Method in brief: as §1

Measured: log2 fold change

PXK (UniProt Q7Z7A4)
Sequence of UniProt Q7Z7A4 (Q7Z7A4 whole entry, looked up): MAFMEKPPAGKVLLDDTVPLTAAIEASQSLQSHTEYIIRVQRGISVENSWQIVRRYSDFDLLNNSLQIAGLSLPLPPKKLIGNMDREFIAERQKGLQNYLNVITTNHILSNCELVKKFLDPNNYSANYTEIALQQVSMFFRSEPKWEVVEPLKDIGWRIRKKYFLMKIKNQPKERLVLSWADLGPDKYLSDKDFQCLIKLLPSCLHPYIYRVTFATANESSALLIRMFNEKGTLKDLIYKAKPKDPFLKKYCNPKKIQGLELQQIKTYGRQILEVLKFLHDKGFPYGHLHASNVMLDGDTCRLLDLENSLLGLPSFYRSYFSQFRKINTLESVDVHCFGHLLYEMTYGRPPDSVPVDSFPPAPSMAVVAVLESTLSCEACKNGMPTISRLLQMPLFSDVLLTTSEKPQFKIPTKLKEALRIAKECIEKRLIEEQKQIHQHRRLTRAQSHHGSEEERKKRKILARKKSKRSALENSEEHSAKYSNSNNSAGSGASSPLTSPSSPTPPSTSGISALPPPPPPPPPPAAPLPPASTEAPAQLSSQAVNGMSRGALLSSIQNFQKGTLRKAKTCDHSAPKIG
inactive: [1] 0.105 | [2] -0.005 | [3] 0.021 | [4] -0.035 | [5] -0.057 | [6] 0.069 | [7] -0.001 | [8] 0.015 | [9] 0.03 | [10] 0.127 | [11] -0.06 | [12] -0.139 | [13] 0.032 | [14] -0.026 | [15] -0.023 | [16] -0.042 | [17] -0.024 | [18] 0.011 | [19] -0.025 | [20] -0.203

PIP4K2B (UniProt P78356)
inactive: [1] 0.028 | [2] -0.146 | [3] 0.025 | [4] -0.104 | [5] -0.045 | [7] 0.035 | [8] 0.207 | [9] -0.026 | [10] 0.022 | [12] -0.01 | [13] 0.048 | [14] -0.072 | [15] 0.028 | [16] -0.031 | [17] -0.025 | [18] -0.009 | [19] -0.055 | [20] -0.007
active: [6] 0.379 | [11] 0.63

PLD3 (UniProt Q8IV08)
inactive: [1] -0.027 | [2] -0.131 | [3] -0.006 | [4] 0.001 | [5] -0.139 | [6] 0.019 | [7] 0.008 | [8] 0.027 | [9] -0.025 | [10] 0.045 | [11] -0.034 | [12] -0.158 | [13] 0.005 | [14] -0.03 | [15] -0.012 | [16] 0.006 | [17] -0.009 | [18] -0.023 | [19] 0.001 | [20] -0.132

PPOX (UniProt P50336)
Sequence of UniProt P50336 (P50336 whole entry, looked up): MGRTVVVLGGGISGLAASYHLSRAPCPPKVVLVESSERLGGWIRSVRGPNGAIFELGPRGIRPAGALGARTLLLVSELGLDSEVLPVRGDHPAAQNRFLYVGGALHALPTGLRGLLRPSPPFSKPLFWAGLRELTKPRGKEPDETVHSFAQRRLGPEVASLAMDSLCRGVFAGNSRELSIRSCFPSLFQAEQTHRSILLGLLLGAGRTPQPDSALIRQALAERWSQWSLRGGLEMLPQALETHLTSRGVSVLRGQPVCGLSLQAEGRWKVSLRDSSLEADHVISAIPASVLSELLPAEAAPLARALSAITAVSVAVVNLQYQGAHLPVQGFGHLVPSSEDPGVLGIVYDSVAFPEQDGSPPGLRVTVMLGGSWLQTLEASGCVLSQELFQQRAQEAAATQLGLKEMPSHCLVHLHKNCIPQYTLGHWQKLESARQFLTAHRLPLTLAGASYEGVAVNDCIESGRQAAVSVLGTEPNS
active: [4] 0.574
inactive: [1] 0.324 | [2] -0.226 | [3] 0.352 | [5] 0.033 | [6] -0.178 | [7] 0.116 | [8] 0.021 | [9] 0.471 | [10] 0.475 | [11] 0.173 | [12] -0.197 | [13] 0.128 | [14] -0.077 | [15] 0.304 | [16] 0.427 | [17] 0.019 | [18] 0.091 | [19] 0.378 | [20] 0.02

PSME4 (UniProt Q14997)
Sequence of UniProt Q14997 (Q14997 whole entry, looked up): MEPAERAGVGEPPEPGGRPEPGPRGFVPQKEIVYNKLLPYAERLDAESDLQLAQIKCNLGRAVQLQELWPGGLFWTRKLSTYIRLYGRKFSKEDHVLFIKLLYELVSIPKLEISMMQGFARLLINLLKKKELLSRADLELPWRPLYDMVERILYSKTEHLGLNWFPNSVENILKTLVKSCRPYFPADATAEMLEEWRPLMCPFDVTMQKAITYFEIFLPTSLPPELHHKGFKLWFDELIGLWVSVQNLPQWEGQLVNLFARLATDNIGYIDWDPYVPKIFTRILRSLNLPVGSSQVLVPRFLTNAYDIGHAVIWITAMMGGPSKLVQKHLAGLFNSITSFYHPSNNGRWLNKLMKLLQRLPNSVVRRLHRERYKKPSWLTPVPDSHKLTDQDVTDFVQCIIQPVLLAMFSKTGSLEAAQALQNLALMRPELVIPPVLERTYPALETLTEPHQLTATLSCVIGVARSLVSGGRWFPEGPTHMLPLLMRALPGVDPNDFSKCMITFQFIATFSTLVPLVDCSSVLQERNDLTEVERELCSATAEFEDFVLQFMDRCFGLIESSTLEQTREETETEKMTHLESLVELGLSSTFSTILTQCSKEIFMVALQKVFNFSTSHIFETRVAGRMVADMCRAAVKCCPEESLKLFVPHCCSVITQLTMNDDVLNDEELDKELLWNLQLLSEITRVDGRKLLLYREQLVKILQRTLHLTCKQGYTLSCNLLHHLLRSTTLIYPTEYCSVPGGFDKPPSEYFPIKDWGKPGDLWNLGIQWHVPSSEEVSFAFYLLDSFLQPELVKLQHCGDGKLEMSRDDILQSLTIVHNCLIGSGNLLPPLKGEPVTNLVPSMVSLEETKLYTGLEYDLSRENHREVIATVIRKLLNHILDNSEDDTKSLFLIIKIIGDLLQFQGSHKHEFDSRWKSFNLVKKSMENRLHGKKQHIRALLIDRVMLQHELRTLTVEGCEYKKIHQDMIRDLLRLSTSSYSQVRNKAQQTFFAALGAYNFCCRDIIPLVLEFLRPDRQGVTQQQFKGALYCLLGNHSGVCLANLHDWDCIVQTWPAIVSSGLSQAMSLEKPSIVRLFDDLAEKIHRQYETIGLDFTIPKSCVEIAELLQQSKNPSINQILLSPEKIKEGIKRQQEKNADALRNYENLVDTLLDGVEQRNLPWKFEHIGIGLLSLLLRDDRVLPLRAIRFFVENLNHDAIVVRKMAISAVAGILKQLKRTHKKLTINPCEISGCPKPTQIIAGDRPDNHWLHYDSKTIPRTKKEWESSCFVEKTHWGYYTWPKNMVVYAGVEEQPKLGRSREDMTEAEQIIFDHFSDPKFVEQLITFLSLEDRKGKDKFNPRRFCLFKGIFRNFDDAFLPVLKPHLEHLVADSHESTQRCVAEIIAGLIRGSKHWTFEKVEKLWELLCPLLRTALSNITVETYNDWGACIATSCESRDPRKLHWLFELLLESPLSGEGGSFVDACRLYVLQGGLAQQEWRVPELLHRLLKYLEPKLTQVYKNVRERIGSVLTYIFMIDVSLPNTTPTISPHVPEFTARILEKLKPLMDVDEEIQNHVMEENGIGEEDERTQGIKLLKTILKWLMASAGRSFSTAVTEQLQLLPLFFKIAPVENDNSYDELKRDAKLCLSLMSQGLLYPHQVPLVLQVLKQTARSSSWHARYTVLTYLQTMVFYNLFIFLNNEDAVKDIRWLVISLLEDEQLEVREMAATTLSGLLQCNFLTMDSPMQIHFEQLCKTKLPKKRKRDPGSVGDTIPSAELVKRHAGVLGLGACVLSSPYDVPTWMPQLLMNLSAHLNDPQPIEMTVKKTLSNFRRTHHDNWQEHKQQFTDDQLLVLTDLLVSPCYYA
inactive: [1] -0.023 | [2] -0.091 | [3] 0.005 | [4] -0.123 | [5] -0.045 | [6] -0.03 | [7] -0.071 | [8] 0.037 | [9] 0.044 | [10] -0.045 | [11] 0.036 | [12] -0.161 | [13] 0.013 | [14] 0.052 | [15] 0.02 | [16] -0.082 | [17] -0.078 | [18] 0.093 | [19] 0.045 | [20] -0.09

PSMD1 (UniProt Q99460)
Sequence of UniProt Q99460 (Q99460 whole entry, looked up): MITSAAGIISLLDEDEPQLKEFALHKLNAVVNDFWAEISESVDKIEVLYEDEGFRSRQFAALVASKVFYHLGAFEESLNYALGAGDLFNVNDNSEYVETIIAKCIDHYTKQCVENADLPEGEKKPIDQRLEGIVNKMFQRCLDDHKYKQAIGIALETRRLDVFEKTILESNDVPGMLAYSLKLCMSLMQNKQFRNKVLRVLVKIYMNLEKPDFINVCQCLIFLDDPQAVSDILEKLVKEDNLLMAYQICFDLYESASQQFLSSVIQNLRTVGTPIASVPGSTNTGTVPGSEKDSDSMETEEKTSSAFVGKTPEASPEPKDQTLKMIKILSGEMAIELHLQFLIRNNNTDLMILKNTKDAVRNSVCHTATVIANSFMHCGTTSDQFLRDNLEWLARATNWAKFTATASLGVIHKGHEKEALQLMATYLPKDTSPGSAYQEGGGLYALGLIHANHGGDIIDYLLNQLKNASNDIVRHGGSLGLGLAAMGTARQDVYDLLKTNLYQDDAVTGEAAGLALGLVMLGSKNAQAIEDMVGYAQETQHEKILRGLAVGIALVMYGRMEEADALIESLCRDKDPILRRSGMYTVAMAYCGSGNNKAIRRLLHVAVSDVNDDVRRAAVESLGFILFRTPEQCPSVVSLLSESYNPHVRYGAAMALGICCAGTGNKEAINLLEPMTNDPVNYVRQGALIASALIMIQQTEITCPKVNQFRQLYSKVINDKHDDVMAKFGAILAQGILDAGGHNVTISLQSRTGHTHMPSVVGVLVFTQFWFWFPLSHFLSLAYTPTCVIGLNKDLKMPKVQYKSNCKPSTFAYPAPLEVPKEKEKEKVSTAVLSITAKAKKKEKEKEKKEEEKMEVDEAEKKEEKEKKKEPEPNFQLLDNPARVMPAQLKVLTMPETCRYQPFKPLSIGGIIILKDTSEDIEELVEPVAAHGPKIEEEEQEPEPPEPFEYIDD
inactive: [1] 0.009 | [2] -0.002 | [3] 0.011 | [4] -0.005 | [5] -0.126 | [6] -0.077 | [7] -0.046 | [8] -0.056 | [9] 0.069 | [10] -0.052 | [11] -0.009 | [12] -0.002 | [13] -0.075 | [14] 0.047 | [15] -0.081 | [16] 0 | [17] 0.054 | [18] 0.017 | [19] 0.036 | [20] 0.048

PPM1G (UniProt O15355)
inactive: [1] -0.011 | [2] 0.014 | [3] 0.028 | [4] 0.066 | [5] 0.019 | [6] 0.081 | [7] 0.044 | [8] -0.089 | [9] -0.052 | [10] 0.093 | [11] 0.114 | [12] -0.028 | [13] 0.045 | [14] -0.083 | [15] 0.044 | [16] -0.026 | [17] 0.081 | [18] 0.171 | [19] -0.008 | [20] -0.055

PARP16 isoform 3 (UniProt Q8N5Y8)
Sequence of UniProt Q8N5Y8 (Q8N5Y8 whole entry, looked up): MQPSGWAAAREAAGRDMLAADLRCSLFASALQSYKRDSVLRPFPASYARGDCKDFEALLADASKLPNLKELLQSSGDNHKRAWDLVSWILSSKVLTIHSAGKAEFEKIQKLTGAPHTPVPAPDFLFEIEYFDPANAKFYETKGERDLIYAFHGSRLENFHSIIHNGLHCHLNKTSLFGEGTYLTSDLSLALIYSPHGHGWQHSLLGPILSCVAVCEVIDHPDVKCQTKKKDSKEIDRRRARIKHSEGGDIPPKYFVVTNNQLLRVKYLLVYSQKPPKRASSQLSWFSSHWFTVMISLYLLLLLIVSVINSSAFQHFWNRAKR
inactive: [1] -0.029 | [2] -0.13 | [3] 0.039 | [4] -0.056 | [5] -0.075 | [6] -0.097 | [7] 0.011 | [8] -0.03 | [9] 0.071 | [10] -0.008 | [11] -0.008 | [12] 0.076 | [13] -0.021 | [14] 0.079 | [15] 0.048 | [16] 0.081 | [17] -0.007 | [18] -0.081 | [19] 0.072

POLR3B (UniProt Q9NW08)
inactive: [1] 0.026 | [2] 0.065 | [3] 0.075 | [4] 0.008 | [5] -0.086 | [6] 0.08 | [7] 0.105 | [8] -0.135 | [9] 0.008 | [10] -0.019 | [11] 0.038 | [12] -0.111 | [13] -0.004 | [14] 0.034 | [15] 0.007 | [16] -0.07 | [17] 0.101 | [18] 0.085 | [19] 0.03 | [20] -0.183

PCBP2 isoform 3 (UniProt Q15366)
inactive: [1] 0.138 | [2] -0.031 | [3] 0.048 | [4] -0.064 | [5] 0.012 | [6] -0.092 | [7] 0.011 | [8] 0.002 | [9] 0.003 | [10] -0.013 | [11] -0.036 | [12] -0.018 | [13] 0.06 | [14] -0.031 | [15] -0.006 | [16] -0.065 | [17] 0.056 | [18] 0.072 | [19] -0.008 | [20] 0.005

PSMD5 (UniProt Q16401)
inactive: [1] 0.024 | [2] -0.046 | [3] 0.013 | [4] -0.055 | [5] -0.055 | [6] -0.017 | [7] -0.013 | [8] 0 | [9] 0.017 | [10] -0.017 | [11] 0.008 | [12] 0.006 | [13] 0.046 | [14] -0.064 | [15] -0.023 | [16] -0.051 | [17] 0.043 | [18] -0.013 | [19] -0.03 | [20] 0.03

PRKCG (UniProt P05129)
inactive: [1] -0.071 | [2] 0.019 | [3] 0.118 | [4] -0.011 | [5] -0.01 | [6] 0.098 | [7] -0.025 | [8] -0.17 | [9] 0.055 | [10] 0.113 | [11] 0.078 | [12] -0.005 | [13] 0.188 | [14] 0.028 | [15] 0.244 | [16] -0.149 | [17] -0.04 | [18] 0.11 | [19] -0.029 | [20] 0

PPP2R5A (UniProt Q15172)
inactive: [1] 0.034 | [2] -0.135 | [3] 0.002 | [4] -0.206 | [5] -0.064 | [6] 0.032 | [7] -0.043 | [8] 0.005 | [9] 0.047 | [10] -0.096 | [11] -0.018 | [12] -0.154 | [13] 0.014 | [14] 0.022 | [15] 0.033 | [16] -0.21 | [17] -0.049 | [18] 0.072 | [19] -0.019 | [20] -0.056

PPP1R12A (UniProt O14974)
active: [6] -0.658 | [14] -0.885
inactive: [1] 0.003 | [2] 0.064 | [3] 0.048 | [4] 0.041 | [5] 0.028 | [7] 0.009 | [8] -0.006 | [9] 0.036 | [10] 0.005 | [11] -0.054 | [12] -0.351 | [13] -0.039 | [15] 0.065 | [16] 0.021 | [17] 0.011 | [18] 0.029 | [19] -0.054 | [20] -0.1

PSMC1 (UniProt P62191)
inactive: [1] -0.062 | [2] 0.03 | [3] -0.013 | [4] 0.009 | [5] -0.049 | [6] -0.018 | [7] -0.05 | [8] -0.015 | [9] 0.054 | [10] -0.006 | [11] 0.011 | [12] 0.023 | [13] -0.072 | [14] 0.073 | [15] -0.047 | [16] 0.06 | [17] 0.039 | [18] 0.01 | [19] 0.033 | [20] -0.036

PRKD2 isoform 3 (UniProt Q9BZL6)
inactive: [1] -0.05 | [2] -0.037 | [3] -0.125 | [4] 0.078 | [5] -0.03 | [6] -0.042 | [7] -0.159 | [8] 0.033 | [9] -0.011 | [10] -0.17 | [11] -0.275 | [12] -0.39 | [13] 0.108 | [14] -0.111 | [15] 0.066 | [16] 0.017 | [17] 0.048 | [18] -0.014 | [19] 0.023 | [20] -0.129
